We go through 20 molecules from PubChem BioAssay (NCI).

Experiment [1] can be described thus: NCI Yeast Anticancer Drug Screen. Data for the rad50 strain (AID 155).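 Further: 0% = growth of vehicle-only cultures of the same strain.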 The following applies: S. cerevisiae rad50 strain growth inhibition; at 50.0 µM; hits give high values. The method in brief:
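Relative growth inhibition (compound vs vehicle) was measured in yeast with a defined repair-gene alteration.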

The nature of experiment [2]: NCI Yeast Anticancer Drug Screen. Data for the mec2-1 strain (AID 157). The following applies: S. cerevisiae mec2-1 strain, at 50.0 µM, hits give high values. The method in brief: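 Cells of the genetically defined mec2-1 yeast strain are incubated with test compound. Inhibition of growth is calculated against vehicle-treated controls.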
Experiment [3] is described as follows: NCI Yeast Anticancer Drug Screen. Data for the sgs1 mgt1 strain (AID 161).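 Further: 0% = growth of cultures given vehicle only.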 To be noted: S. cerevisiae sgs1 mgt1 strain, at 50.0 µM, hits give high values. The method in brief:
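Test agents were incubated with a DNA-repair-mutant yeast strain. Growth was then read and compared against vehicle-treated controls.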

A short description of experiment [4]: NCI Yeast Anticancer Drug Screen. Data for the cln2 rad14 strain (AID 165).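 Further: 0% = growth equal to vehicle treated cultures.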 The following applies: S. cerevisiae cln2 rad14 strain, at 50.0 µM, hits give high values. An outline of the steps:
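The screen exposed genetically defined yeast (cln2 rad14) to test compounds and scored growth inhibition relative to vehicle-treated controls.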

The nature of experiment [5]: NCI Yeast Anticancer Drug Screen. Data for the bub3 strain (AID 167). The following applies: S. cerevisiae bub3 mutant strain, at 50.0 µM, hits give high values. An outline of the steps:
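Screening used yeast with an engineered genetic alteration affecting cell cycle control. Compound-exposed cultures were compared with vehicle cultures, and reduced growth was taken as inhibition.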

A short description of experiment [6]: NCI Yeast Anticancer Drug Screen. Data for the mlh1 rad18 strain (AID 175). The following applies: S. cerevisiae mlh1 rad18 strain growth inhibition; at 50.0 µM; hits give high values. An outline of the steps:
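Compound-treated yeast growth, normalised to vehicle controls. Strain bears defined DNA repair mutations.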

Compounds without any hit were thinned out: in the full panel of roughly 79,000, 15% have a hit. Unmarked numbers belong to inactive results. The source made the active and inactive calls. No stated cut-off is given here; in the data, active means growth inhibition above about 70%; inactive means the rest.

For the molecule `CCN(CC)CCN1C(=O)C2C3C=CC(C3)C2C1=O` (stereo not given), the growth inhibition in experiment [1] is -15.1%; in experiment [2], -15.4%; in experiment [3] it was 3.25%; in experiment [4] it was -14.9%; in experiment [5] it was -3.25%; in experiment [6], -14.9%.

On to `CCCCCCC(=O)N1SC(NC(=O)OC)=Nc2ccccc21`, for which the growth inhibition in experiment [1] was 5.55%; in experiment [2] it was 7.3%; in experiment [3], 27.6%; in experiment [4], 36.5%; in experiment [5], 69.7%; in experiment [6], 41%.

For the molecule `O=C(O)C(O)C(O)C(O)C(O)C(=O)O` (stereo not given), the growth inhibition was 7.35% in experiment [1]; -13.1% in experiment [2]; 12% in experiment [3]; -1.55% in experiment [4]; -5.1% in experiment [5]; 3.15% in experiment [6].

Consider `OCCC1=CCC1`, for which the growth inhibition in experiment [1] is 3.05%; in experiment [2] it was 20.9%; in experiment [3], -3.35%; in experiment [4] it was 29.6%; in experiment [5], 4.95%; in experiment [6] it was 5.4%.

Consider `O=C(NCCCCCCCCCCNC(=O)C12CC3CC(CC(C3)C1)C2)C12CC3CC(CC(C3)C1)C2`, for which the growth inhibition in experiment [1] is -1.5%; in experiment [2] it was -5.15%; in experiment [3], 2.3%; in experiment [4] it was 14.7%; in experiment [5], -2.1%; in experiment [6], -14.5%.

In the case of `Cc1cc(C(=O)O)c2cc(Br)ccc2n1`, the growth inhibition is 4.2% in experiment [1]; 12.3% in experiment [2]; 15.2% in experiment [3]; 17.3% in experiment [4]; 11.2% in experiment [5]; -4.5% in experiment [6].

Take `CCOc1ccc(OCC)c(NC(=O)OC(C)C)c1`: the growth inhibition in experiment [1] was -6.35%; in experiment [2] it was -3.25%; in experiment [3], 20.3%; in experiment [4], -27.5%; in experiment [5], 47.5%; in experiment [6], 12.9%.

With `COc1ccccc1NC(=O)CC(=O)n1nc(C)c(N=Nc2ccccc2F)c1C`, the growth inhibition in experiment [1] is -41.6%; in experiment [2], 1.45%; in experiment [3] it was -28.2%; in experiment [4] it was 6.8%; in experiment [5], -31.9%; in experiment [6], -30.3%.

Turning to `Cc1cc(C)c(N=Nc2cc(C)c(N)cc2N)c(S(=O)(=O)O)c1`, the growth inhibition in experiment [1] was -21.6%; in experiment [2] it was -1.35%; in experiment [3], -2.1%; in experiment [4], -61.5%; in experiment [5] it was 7.3%; in experiment [6] it was 10.8%.

Regarding `Cc1ccc2c(c1)C(c1ccccc1)(c1ccccc1)OC2`, the growth inhibition in experiment [1] is 8.65%; in experiment [2], 41.4%; in experiment [3], 9.45%; in experiment [4], -10.8%; in experiment [5], 10.4%; in experiment [6], 13.6%.

For `COc1ccc(Br)cc1C=Nc1ccccc1`, the growth inhibition in experiment [1] is 14.9%; in experiment [2], 3.05%; in experiment [3] it was 19.2%; in experiment [4], -8.05%; in experiment [5] it was 9.05%; in experiment [6] it was 4.85%.

For the molecule `Cn1c(=O)c2[nH]c(SCc3ccccn3)nc2n(C)c1=S`, the growth inhibition was 6.05% in experiment [1]; -42.5% in experiment [2]; -20.9% in experiment [3]; -47.1% in experiment [4]; -26.6% in experiment [5]; 13.4% in experiment [6].

Regarding `Clc1ccc(N=Cc2ccc(C=Nc3ccc(Cl)cc3)cc2)cc1`, the growth inhibition in experiment [1] is 8%; in experiment [2] it was 9.25%; in experiment [3], 24.1%; in experiment [4], 21.6%; in experiment [5], 15%; in experiment [6], 19.9%.

Take `NC(CSSCC(N)Cc1ccccc1)Cc1ccccc1` (stereo not given): the growth inhibition in experiment [1] is -4.25%; in experiment [2], -9.45%; in experiment [3] it was -9.2%; in experiment [4], 14.8%; in experiment [5] it was -27.5%; in experiment [6], 25.9%.

In the case of `CN(C)CCCC1c2ccccc2Oc2ccc(C(F)(F)F)cc21` (stereo not given), the growth inhibition was -9.45% in experiment [1]; -28.4% in experiment [2]; -11.9% in experiment [3]; -25.1% in experiment [4]; 41.9% in experiment [5]; 31.2% in experiment [6].

Regarding `CCOC1CN(C(=O)ON)N1C(=O)ON` (stereo not given), the growth inhibition in experiment [1] is 4.8%; in experiment [2], -12.6%; in experiment [3], -10.4%; in experiment [4], -33.2%; in experiment [5], -22.4%; in experiment [6], 4.85%.

Regarding `Cc1ccc2c(c1)N=C(Nc1ccccc1)N=S2(C)=O` (stereo not given), the growth inhibition in experiment [1] was 2.95%; in experiment [2], -18.7%; in experiment [3] it was 0.45%; in experiment [4], -11.7%; in experiment [5], -7.55%; in experiment [6], -41.5%.

For `c1ccc(-c2nc3ccccc3nc2-c2ccc(-c3ccc(-c4nc5ccccc5nc4-c4ccccc4)cc3)cc2)cc1`, the growth inhibition in experiment [1] is 16.1%; in experiment [2] it was 5.8%; in experiment [3], -13.8%; in experiment [4] it was 21.3%; in experiment [5], -0.4%; in experiment [6], 4.1%.

Regarding `CCC1(CC)COC2(CCC(C)CC2)OC1`, the growth inhibition was -6.4% in experiment [1]; -2.95% in experiment [2]; -5.05% in experiment [3]; -16.1% in experiment [4]; -14.7% in experiment [5]; 7.5% in experiment [6].

Consider `CCCCCCCCCCCCCCCCCC(=O)Oc1c(C(C)(C)C)cc([N+](=O)[O-])c(C)c1[N+](=O)[O-]`, for which the growth inhibition in experiment [1] is 98.2% (active); in experiment [2], 99.2% (active); in experiment [3], 98.8% (active); in experiment [4] it was 98.9% (active); in experiment [5] it was 99.2% (active); in experiment [6] it was 98.2% (active).
